IMPase cell inh: IMPase inhibition in cells; inhibition (IP1 accumulation), % at 46.1 µM; AID 901; 120,000 tested, under 10 active; CHO-M1 cells, IP1 accumulation, HTRF TR-FRET ratio; active = well fitted curve in the direction sought with a large enough effect in the signal ratio, not every such curve was filed as active; inconclusive = small, poorly fitted or top-dose-only effect, or a change in a side signal; inactive = no such curve, though single readings can be large or run the other way; the % refers to the signal ratio;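 also: cells stimulated with carbachol in lithium chloride buffer; plate controls were DMSO basal wells for no effect and reference inhibitor wells for full effect; higher means more IMPase inhibition seen as more IP1 and lower FRET ratio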
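CHO-M1 cells (CHO stably expressing M1 receptor), compound up to 46 uM final, stimulated with carbachol (50 uM as added) in buffer with 50mM LiCl, pH 7.4, 30 min at 37C. Cytosolic IP1 read by TR-FRET; AC50 from Hill fits.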
IMPase Li cell: IMPase inhibition in cells with lithium potentiation. CHO-M1 cells, IP1 TR-FRET (IP-One), carbachol + lithium. Potency, µM (highest dose often 59.4 µM), inactives show at the highest dose activity, negative = IMPase inhibition, usual class: inhibitors. hit rate 0.35% among 210,000;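 also: IP1 builds up when IMPase is blocked and the TR-FRET signal falls; potency is read from the fitted curve at half-maximal effect; plate controls were basal vehicle for no effect and high inhibitor control for full effect; nearly all actives have a fitted effect of over 50% in size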
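CHO cells stably expressing M1 receptor (2000/well) were cultured 16–30 h, then exposed to compounds with a small lithium addition for 30 min at 37C. IP1 was measured by TR-FRET competition; AC50 from Hill fits.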
PNC inhibitor: blocks assembly of the perinucleolar compartment; hit rate 3.1% among 140,000; activity change (PNC), negative = inhibition, % at 10 µM; PC3M PTB-GFP, PNC prevalence imaging, 16 h; hits give low values;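 active = readout at or below -70, meaning at least 70% loss of cells showing the perinucleolar compartment, a nuclear body marking cancer cells; inconclusive = readout between -30 and a set limit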;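 also: plate controls were DMSO wells for no effect and camptothecin positive control wells for full effect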
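PC3M cells stably expressing PTB-GFP, 750–1000 cells/well, treated 16 h at 37 °C with compound (23 nl of library stock), in duplicate. After paraformaldehyde fixation and Hoechst stain, imaged at 20x; PNC prevalence scored by image analysis.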
HPGD inh: HPGD (human) dehydrogenase inhibition; purified HPGD, NADH fluorescence kinetic, PGE2 substrate; Potency, µM, without a hit: at the highest dose activity change, negative = inhibition, most hits filed as inhibitors; hit rate 4.3% among 150,000; AID 894; active = well fitted inhibition curve with a large enough effect, not every such curve was filed as active; inconclusive = small, poorly fitted or top-dose-only effect, or another doubt; inactive = no such curve, though single readings can be large or run the other way; also: potency is read from the fitted curve at half-maximal effect
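20 nM HPGD preincubated 15 min at room temperature with compound in 50 mM Tris-HCl pH 8, 0.01% Tween 20. Started with 1 mM NAD+ and 30 uM prostaglandin E2; NADH fluorescence (360/450 nm) read 5 times over 30-s intervals, last minus first.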
ALOX15B inhib: inhibitors of human 15-lipoxygenase 2 (ALOX15B). O15296. purified 15hLO-2, xylenol orange hydroperoxide absorbance. Potency, µM (titrated, usually from 57.1 µM), for inactives: top-dose activity change, negative = inhibition, hits mostly inhibitors. hit rate 0.56% among 110,000. AID 881; also: potency is read from the fitted curve at half-maximal effect; nearly all actives have a fitted effect of over 60% in size
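Enzyme 50 nM, AA 45 uM, 25 mM Hepes pH 7.5 + 0.01% Triton X-100; cpd preinc 15 min RT, rxn 90 min RT; stop/detect with 200 uM XO + 300 uM Fe(II) in 50 mM H2SO4, 30 min; A573/A405.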
12-hLO inh: blocks human 12-lipoxygenase activity | P18054 | purified 12-hLO, xylenol orange hydroperoxide absorbance | Potency, µM (doses to about 57.1 µM), without a hit: top-dose activity change, negative = inhibition, actives largely listed as inhibitors | hit rate 0.12% among 150,000 | AID 1452; also: potency is read from the fitted curve at half-maximal effect; nearly all actives have a fitted effect of over 55% in size
Target sequence (P18054 whole entry, looked up): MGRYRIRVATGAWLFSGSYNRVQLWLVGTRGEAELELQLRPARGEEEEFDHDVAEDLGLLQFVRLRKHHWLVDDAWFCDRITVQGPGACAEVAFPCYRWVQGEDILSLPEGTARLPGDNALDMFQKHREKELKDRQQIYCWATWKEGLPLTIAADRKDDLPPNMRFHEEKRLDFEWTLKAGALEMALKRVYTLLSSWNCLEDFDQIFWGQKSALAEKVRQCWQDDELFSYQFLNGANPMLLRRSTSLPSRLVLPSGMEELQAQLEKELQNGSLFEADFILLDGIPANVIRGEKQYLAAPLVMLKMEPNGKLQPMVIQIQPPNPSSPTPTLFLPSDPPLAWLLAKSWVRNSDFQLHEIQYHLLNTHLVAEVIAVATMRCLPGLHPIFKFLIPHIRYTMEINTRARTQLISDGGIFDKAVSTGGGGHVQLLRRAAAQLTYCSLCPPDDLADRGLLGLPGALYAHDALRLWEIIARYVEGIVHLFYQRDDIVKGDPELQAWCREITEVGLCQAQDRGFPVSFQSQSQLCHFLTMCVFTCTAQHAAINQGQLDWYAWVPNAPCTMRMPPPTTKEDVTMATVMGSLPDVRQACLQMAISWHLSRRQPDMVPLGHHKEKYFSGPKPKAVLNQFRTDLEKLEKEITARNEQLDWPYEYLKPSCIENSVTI
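Hydroperoxide formation by human 12-lipoxygenase from 40 uM arachidonic acid was followed colorimetrically via ferric-xylenol orange complex, using the 573/405 nm absorbance ratio. Enzyme concentration was 150 nM, with 30 min reaction at room temperature.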
Starred values were filed as active, the others as inactive; ? = inconclusive; / = not tested or not shown; [ ] = another dose, or the depositor's remark. An excerpt weighted towards active compounds, which were near 5.4% of everything screened. Unless noted, calls follow the shape of the dose curve; as a rule, active = well fitted curve in the direction sought with a large enough effect; inconclusive = small, poorly fitted or top-dose-only effect, or another doubt; inactive = no such curve, though single readings can be large; an effect the other way counts as inactive or inconclusive. Unless noted, % is scaled to controls: 0 for no effect and ±100 for the full control effect.

SMILES	IMPase cell inh	IMPase Li cell	PNC inhibitor	HPGD inh	ALOX15B inhib	12-hLO inh
Cc1cnc(CNc2nc(-c3ccc(N(C)C)cc3)nc3ccccc23)cn1	/	18%	/	-16%	4%	-16%
Cn1c(NCCCO)nc2c1c(=O)n(Cc1ccccc1F)c(=O)n2C	10	-3%[38.3 µM]	-12	-2%	2%	0%
O=C(NCc1ccccn1)C1COc2ccccc2O1 (stereo not given)	6	-5%[38.3 µM]	10	14µM*	-3%	6%
C/C(N=NC(=[SH+])SCc1ccccc1)=C1\C=CC=CN1.[Cl][Cu]	/	2%	/	3.5µM*	/	/
CCOc1ccccc1C(=O)NCc1ccc2c(c1)OCO2	-8	17%[38.3 µM]	55	4µM*	0%	-5%
Cc1cccc(-c2nc(CS(=O)CC(=O)N3CCc4ccccc4C3)c(C)o2)c1 (stereo not given)	-2	1%[38.3 µM]	-106*	?	-24%	-3%
CCCc1cc(=O)n2[nH]c(-c3ccccc3)cc2n1	-1	-2%	-100*	?	/	6%
COc1ccc(C(=O)c2c[nH]c(C(=O)NCC3CCCO3)c2)cc1 (stereo not given)	7	-3%[38.3 µM]	19	2µM*	-6%	-10%
COc1ccc2c(c1)C(c1ccc3c(c1)OCO3)CC(=O)O2 (stereo not given)	/	-9%	/	-8%	?	-4%[0.00818 µM]
Clc1ccc2c(c1)-c1nnc(Br)n1-c1ccccc1S2	0	9%	-100*	18µM*	/	-4%
Cc1cccc(N=C2NC(=O)/C(=C/C=C/c3ccco3)S2)c1C	-9	22%	25	7.9µM*	/	?
CC[C@@H](Nc1ncnc2nc[nH]c12)C(=O)O	/	-5%	/	1%	-4%[11.4 µM]	1%[11.4 µM]
O=C(NCCc1ccccc1F)C1CCCN1S(=O)(=O)c1ccc2ccccc2c1 (stereo not given)	13	36%	-10	16µM*	/	-8%
CCc1ccccc1	/	-4%	/	-4%	-4%	1%
CCCCCCn1c(SCCCC)nc2c1c(=O)[nH]c(=O)n2C	0	25%[38.3 µM]	10	-11%	-4%	-1%
O=C(O)C1CC(=O)N(c2ccc(OCc3c(F)cccc3Cl)cc2)C1 (stereo not given)	-4	6%	-108*	1.6µM*	-8%	0%
Cc1ccc(OCC(=O)NCC(=O)n2nc(C)cc2C)cc1	0	-4%[38.3 µM]	-3	-2%	-7%	-3%
Cc1ccccc1-c1nc(NC(=O)CSc2ncnc3sc4c(c23)CCCC4)ns1	1	/	/	/	/	/
CCOC(=O)C1=C[C@@]2(CC)CCCN3CCc4c(n1c1ccccc41)C32 (stereo not given in full)	/	9%	/	-5%	13%	1%
O=C1CC(N2CCC(c3nc4ccccc4o3)CC2)C(=O)N1c1ccc(F)cc1 (stereo not given)	/	6%	/	/	/	/
COc1cccc(N2CCN(C(=S)NCCc3ccccc3)CC2)c1	18	34%[38.3 µM]	-92*	-3%	-4%	-6%
CCc1ccccc1N(C)C(=O)CCc1nc(-c2ccc(C)cc2)no1	5	28%[38.3 µM]	12	14µM*	10%	-5%
COc1cccc(OC)c1C(=O)N1CCN(S(=O)(=O)c2ccccc2)CC1	1	38%[38.3 µM]	-99*	-6%	8%	13%
CCC(OC(=O)c1ccco1)C(=O)NCc1ccc(C)cc1 (stereo not given)	4	-2%[38.3 µM]	36	28µM*	-7%	-4%
CC(=O)Nc1ccc2c(c1)/C(=C/c1ccc([N+](C)(C)C)cc1)c1ccccc1-2	/	-5%	/	-1%	5%[11.4 µM]	3%[11.4 µM]
SMILES	IMPase cell inh	IMPase Li cell	PNC inhibitor	HPGD inh	ALOX15B inhib	12-hLO inh
Clc1ccc(-n2cnnn2)cc1	0	0%	-6	-1%	-1%	-2%
CC(c1ccccc1)C1C(C#N)=C(N)OC2=C1C(=O)CC(C)(C)C2 (stereo not given)	3	2%[38.3 µM]	-4	-14%	2%	-14%
O=C(c1cn(CCOc2ccc(Cl)cc2)c2ccccc12)C1CCCCC1	-2	/	/	/	/	/
CCOC(=O)c1[nH]c2c(c1Cc1ccccc1)C(=O)CC(c1ccccc1)C2 (stereo not given)	14	/	/	/	/	/
CCOc1cc(CN2CCN(S(=O)(=O)c3ccc(C)cc3)CC2)ccc1OC	0	/	/	/	/	/
Cn1c(N)c(C(=O)COC(=O)Cn2cc(C(F)(F)F)ccc2=O)c(=O)n(C)c1=O	-4	5%[38.3 µM]	?	16µM*	3%	0%
Cc1ccc(S(=O)(=O)CC(=O)N2CCCC2)cc1	-7	4%	-100*	-14%	/	-1%
COc1cc2c(-c3ccc(C)cc3)nc3c(c(C)nn3-c3ccccc3)c2cc1OC	-3	/	/	/	/	/
O=C(Nc1ccccc1N1CCN(C(=O)c2ccc(Cl)cc2)CC1)c1ccc2c(c1)OCO2	0	32%[38.3 µM]	-102*	?	-2%	-20%
CC(Oc1ccc(-c2ccccc2)c(F)c1)c1ccn(S(=O)(=O)c2ccc(F)cc2)n1 (stereo not given)	6	9%	-100*	-13%	/	3%
O=C1c2ccccc2C(=O)N1C[C@]1(C(=O)O)NCCS1(=O)=O	/	-4%	/	-8%	-7%[11.4 µM]	0%[11.4 µM]
CCOc1cccc(C2c3c(oc4ccc(F)cc4c3=O)C(=O)N2c2cc(C)ccn2)c1 (stereo not given)	-2	/	/	/	/	/
COc1ccccc1NC(=O)CSc1nc2ccccc2n1C(C)=O	3	-2%[38.3 µM]	7	16µM*	-4%	0%
Cc1nc(SCC(=O)NC(C)c2ccccc2)c2oc3ccccc3c2n1 (stereo not given)	4	8%[38.3 µM]	61	-12%	?	-3%
N=c1n(CC(=O)c2ccc([N+](=O)[O-])cc2)c2ccccc2n1Cc1ccccc1	-1	6%	-9	-5%	/	4%
O=c1nc(/C=C/c2cc([N+](=O)[O-])ccc2Cl)cc(C(F)(F)F)[nH]1	1	25%[38.3 µM]	-27	3.2µM*	?	-9%
CNc1ncnc2c1ncn2[C@@H]1O[C@H](COP(=O)(O)O)[C@@H](O)[C@H]1O	/	-27%	/	/	/	/
COCCN=C1Sc2nc3c(C)cccc3cc2CN1Cc1ccco1	5	-16%[38.3 µM]	4	22µM*	?	-20%
O=C(/C=C/c1ccco1)Nc1ccc(N2CCCC2)cc1	/	11%	29	-5%	/	0%
CC(=O)NCCNc1nc(-c2ccc(N(C)C)cc2)nc2ccccc12	/	14%	/	-27%	-20%	-4%
Cc1ccc(OCCN2C(=O)c3ccccc3C2=O)c(C)c1	26	14%	22	22µM*	8%	-3%
Cc1ccsc1/C=C1/SC(N2CC(C)OC(C)C2)=NC1=O (stereo not given)	/	9%	14	32µM*	/	2%
Cc1cc(C(=O)Nc2cccc(C(=O)O)c2)c(C)o1	-3	9%[38.3 µM]	-18	-3%	6%	6%
CC[C@H]1CN(C)[C@H]2Cc3c([nH]c4ccccc34)C(=O)C[C@H]1[C@H]2C(=O)OC	/	-3%	/	-14%	-4%[11.4 µM]	4%[11.4 µM]
